High-throughput results: PubChem BioAssay, several laboratories
CYP2C9 activ: activators of human CYP2C9; recombinant CYP2C9, luciferin-H conversion, luminescence; active compounds read high; factor 1 = untreated enzyme, 0 = blocked; activation factor at 5 µM; 96,000 compounds, 1.4% hits;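 active = activation factor of 2 or more for CYP2C9 at a 5 µM dose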
Cav3 T inh: inhibitors of human Cav3.2 T-type calcium channel | O95180 | Cav3.2-expressing cells, Fluo-4 calcium fluorescence FDSS; active compounds read low | B-score at 10 µM | 100,000 compounds, 4% hits | AID 449739;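 active = single-dose well whose peak fluorescence ratio is a statistical outlier from its plate by either plate-standardised score or position-corrected B-score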
CYP2C19 act: activators of human cytochrome P450 2C19; AID 1025; recombinant CYP2C19, luciferin-H EGE luminescence; active compounds read high; 0 = fully inhibited enzyme, 1 = untreated enzyme; 96,000 tested, under 10 active; P33261; activation factor at 5 µM;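 active = activation factor of at least 2 at 5 µM in the primary screen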
CYP2C19 inh: inhibitors of human CYP2C19; inhibition, % at 5 µM; AID 778; CYP2C19 Supersomes, luciferin-H EGE luminescence, 30 min; 96,000 compounds, 21% hits; P33261;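 active = CYP2C19 inhibition above a set limit at 5 µM in the primary screen, cut at about 50% in these data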
CYP2C9 inh: blocks human cytochrome P450 2C9. CYP2C9 Supersomes, luciferin-H conversion, luminescence. P11712. inhibition, % at 5 µM. 96,000 compounds, 20% hits;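 active = blocking of liver enzyme CYP2C9 beyond about 50% at 5 µM, limit read from the data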
Each line names hits and unclear results; the compound was inactive in the other large screens. An excerpt weighted towards active compounds, which were near 27% of everything screened.

CCOC(=O)C(NC(=O)CC)(Nc1cc(C)on1)C(F)(F)F (centres undefined)	none
Cc1ccc(Cn2ncc3c(N4CCOCC4)ncnc32)cc1	none
CC(C)N(Cc1nc(-c2ccccc2)no1)C(=O)CN(C)S(=O)(=O)c1ccccc1	CYP2C19 inh 79, CYP2C9 inh 69
O=C(Nc1nc(-c2nc3ccccc3s2)cs1)C1CC1	CYP2C19 inh 51
O=C(NCCNC(=O)C(c1ccccc1)c1ccccc1)c1ccco1	CYP2C19 inh 65.5, CYP2C9 inh 51.2
COCCN(Cc1cc2cc3c(cc2[nH]c1=O)OCO3)C(=O)c1cccs1	none
COc1cccc(N2CC(O)=C(c3ccccc3)C2=N)c1	none (no result: Cav3 T inh)
Cc1c(CCO)c(=O)n(-c2ccccc2)n1S(=O)(=O)c1c(Cl)cc(Cl)cc1Cl	Cav3 T inh -5.5, CYP2C19 inh 57
CCc1ccc(CN(C)CCc2ccccn2)cc1	CYP2C19 inh 89
COc1ccc(N(CC(=O)Nc2ccc(S(=O)(=O)N3CCCC3)cc2)S(C)(=O)=O)cc1OC	none (no result: CYP2C9 activ, CYP2C19 act, CYP2C19 inh, CYP2C9 inh)
O=C(O)C1CCCCC1C(=O)NC1CCCCC1 (centres undefined)	none
CN(C(=O)CSc1nnc(Cc2cccc3ccccc23)n1N)C1CCS(=O)(=O)C1 (centres undefined)	CYP2C9 activ 2
O=C1CCCN1CN(C(=O)c1ccccc1)c1ccc(F)cc1	none
